The list is not random: actives were taken first. Their share in the collection is about 4.1%.
hgDAF-12 ag: agonists of H. glycines DAF-12 nuclear receptor; hit rate 1.8% among 370,000; activation, % at 6.8 µM; HEK293 GAL4-hgDAF12 UAS-luciferase reporter, agonist luminescence; normalized to butyrate control;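 active = activation above a cutoff set at the mean of all screened compounds plus 3 SD, cut at about 10% in these data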
DAX1 inh-1: NR0B1 (DAX1) inhibition | AID 504766 | HEK293 Gal4-DAX1 luciferase reporter, luminescence | inhibition, % at 6.75 µM | P51843 | hit rate 0.99% among 340,000;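 active = inhibition above the mean over all tested compounds plus 3 SD, cut at about 4.2% in these data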;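 note: inhibition shows as a rise in luminescence from relieved DAX1 repression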
Target sequence (P51843 207-470 limits assumed): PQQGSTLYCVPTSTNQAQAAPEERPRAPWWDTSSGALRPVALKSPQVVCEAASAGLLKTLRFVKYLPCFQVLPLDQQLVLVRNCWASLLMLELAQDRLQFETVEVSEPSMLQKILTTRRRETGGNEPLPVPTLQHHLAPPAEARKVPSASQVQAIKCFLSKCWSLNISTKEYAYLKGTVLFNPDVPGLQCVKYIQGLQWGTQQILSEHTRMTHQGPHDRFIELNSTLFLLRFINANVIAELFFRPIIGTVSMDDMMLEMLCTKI
ssDAF12 agonist: S. stercoralis DAF-12 activation, primary screen | activation, % at 6.8 µM | hit rate 1% among 370,000 | HEK293 ssDAF-12/GRIP1 lit1-tk-luc reporter, luminescence; % of 3 µM dafachronic acid response;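 active = activation above the mean over all tested compounds plus 3 SD, cut at about 0.9% in these data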
hcDAF12 agonist: activators of H. contortus DAF-12 nuclear receptor; hit rate 1.4% among 370,000; AID 652067; HEK293 hcDAF-12 lit1-tk-luc reporter, luminescence; 0% DMSO, 100% Δ7-dafachronic acid; activation, % at 6.8 µM;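 active = activation above the mean of all tested compounds plus 3 SD, cut at about 5.5% in these data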
DAX1 inh-2: DAX1 (NR0B1) inhibition, primary screen; HEK293T StAR-luciferase reporter, SF-1/DAX-1 repression relief; inhibition, % at 6.8 µM; hit rate 1.1% among 370,000;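 active = inhibition above the mean over all tested compounds plus 3 SD, cut at about 3.6% in these data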;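 note: higher inhibition means more luminescence from relief of DAX-1 repression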
Hits are given with their value.

Cc1cccc(-c2cc3nc(-c4ccccc4)cc(=O)n3[nH]2)c1 was read as hgDAF-12 ag inactive, DAX1 inh-1 6.4, ssDAF12 agonist inactive, hcDAF12 agonist inactive and DAX1 inh-2 inactive.
CC1CCCCN1Cc1c(O)ccc2c(=O)c(-c3ccc(Cl)cc3)coc12 (stereo unspecified) was read as hgDAF-12 ag inactive, DAX1 inh-1 inactive, ssDAF12 agonist inactive, hcDAF12 agonist 5.8 and DAX1 inh-2 inactive.
COC(=O)c1cc(=O)n(Cc2ccc(F)cc2)c(=NCc2ccc(F)cc2)s1 was read as hgDAF-12 ag inactive, DAX1 inh-1 inactive, ssDAF12 agonist 1.4, hcDAF12 agonist inactive and DAX1 inh-2 inactive.
Screening COc1cc(OC)c(NC(=O)CCCn2c(=O)oc3ccccc32)cc1Cl returned hgDAF-12 ag inactive, DAX1 inh-1 inactive, ssDAF12 agonist inactive, hcDAF12 agonist inactive and DAX1 inh-2 inactive.
CCCC1CCC(=NNS(=O)(=O)c2ccc(C)c([N+](=O)[O-])c2)CC1 (stereo unspecified) was read as hgDAF-12 ag inactive, DAX1 inh-1 inactive, ssDAF12 agonist inactive, hcDAF12 agonist inactive and DAX1 inh-2 inactive.
`C[C@H]1CCCN1c1ccc2c(c1)O[C@@H]1CCN(C1)S2(=O)=O` gave hgDAF-12 ag inactive, ssDAF12 agonist inactive, hcDAF12 agonist inactive and DAX1 inh-2 inactive.
`COc1ccc(N=Nc2ccc(N)nc2N)cc1` gave hgDAF-12 ag 10.7, DAX1 inh-1 4.6, ssDAF12 agonist inactive, hcDAF12 agonist inactive and DAX1 inh-2 inactive.
Screening O=C(NCCN1CCCC1)c1ccc2c(c1)N(Cc1cccc(Cl)c1)C(=O)c1ccccc1S2(=O)=O returned hgDAF-12 ag inactive, DAX1 inh-1 inactive, ssDAF12 agonist inactive, hcDAF12 agonist 6.2 and DAX1 inh-2 inactive.
Screening Cc1ccc(CCNS(=O)(=O)c2cc3c(cc2Cl)NC(=O)CO3)cc1 returned hgDAF-12 ag inactive, DAX1 inh-1 inactive, ssDAF12 agonist inactive, hcDAF12 agonist inactive and DAX1 inh-2 inactive.
For O=C(CSc1nnc(-c2ccncc2)o1)Nc1ccccc1C(F)(F)F the results were hgDAF-12 ag inactive, DAX1 inh-1 inactive, ssDAF12 agonist inactive, hcDAF12 agonist inactive and DAX1 inh-2 inactive.
`Cn1c2ccccc2n2c(=O)cc(-c3ccccc3)c(C#N)c12` gave hgDAF-12 ag inactive, DAX1 inh-1 5.4, ssDAF12 agonist inactive, hcDAF12 agonist inactive and DAX1 inh-2 inactive.
O=C(Nc1ccccc1)OC1CCCCc2cccnc21 (stereo unspecified) was read as hgDAF-12 ag inactive, DAX1 inh-1 inactive, ssDAF12 agonist 1.7, hcDAF12 agonist inactive and DAX1 inh-2 inactive.
Screening COc1cc(NC(=O)c2cccs2)c(OC)cc1NC(=O)CCC(=O)Nc1ccc2ncccc2c1 returned hgDAF-12 ag inactive, DAX1 inh-1 inactive, ssDAF12 agonist inactive, hcDAF12 agonist inactive and DAX1 inh-2 inactive.
Cc1nnc(SCC(=O)N2CCOCC2)s1 was read as hgDAF-12 ag inactive, DAX1 inh-1 inactive, ssDAF12 agonist inactive, hcDAF12 agonist inactive and DAX1 inh-2 inactive.
Screening CN1CCN(C(=O)CCc2nc3ccccc3c(=O)[nH]2)CC1 returned hgDAF-12 ag inactive, DAX1 inh-1 inactive, ssDAF12 agonist inactive, hcDAF12 agonist 6.0 and DAX1 inh-2 inactive.
For CCOC(=O)[C@@]12CN(C(=O)OC(C)(C)C)CC=C1N(Cc1ccc(OC)cc1)C(=O)[C@H]2CC(=O)N1CCCC1 the results were hgDAF-12 ag inactive, ssDAF12 agonist inactive, hcDAF12 agonist inactive and DAX1 inh-2 inactive.
Oc1ccc(-c2nnc(SCc3ccccc3)o2)cc1 was read as hgDAF-12 ag 11, DAX1 inh-1 inactive, ssDAF12 agonist inactive, hcDAF12 agonist inactive and DAX1 inh-2 inactive.
`O=c1[nH]c(SCc2ccc(Cl)cc2)nc2ccccc12` gave hgDAF-12 ag inactive, DAX1 inh-1 inactive, ssDAF12 agonist inactive, hcDAF12 agonist inactive and DAX1 inh-2 inactive.
CC[C@@H](CCCc1ccccc1OC)CCS(=O)(=O)C(C)(C)C was read as hgDAF-12 ag inactive, ssDAF12 agonist inactive, hcDAF12 agonist inactive and DAX1 inh-2 inactive.
For CCn1c2ccccc2nc2cc3c(cc21)c(Cl)c(=O)c1ccccc13 the results were hgDAF-12 ag inactive, DAX1 inh-1 inactive, ssDAF12 agonist inactive, hcDAF12 agonist inactive and DAX1 inh-2 inactive.
`O=C(Nc1nc2ccccc2s1)c1ccc2sc([C@H]3C[C@H](O)[C@@H](CO)O3)nc2c1` gave hgDAF-12 ag 11.2, ssDAF12 agonist inactive, hcDAF12 agonist inactive and DAX1 inh-2 inactive.
Screening COC(=O)[C@]12C[C@H](CC(=O)N3CCN(C(=O)C4CC4)CC3)C(=O)N(Cc3ccccc3)C1=C[C@H](COCc1ccccc1)O[C@@H]2C returned hgDAF-12 ag inactive, ssDAF12 agonist inactive, hcDAF12 agonist inactive and DAX1 inh-2 inactive.
`CCOc1ccc(C=Nn2c(-c3ccc(F)cc3)n[nH]c2=S)cc1` gave hgDAF-12 ag inactive, ssDAF12 agonist inactive, hcDAF12 agonist inactive and DAX1 inh-2 inactive.
CCn1c(SCC(=O)c2cc(OC)ccc2OC)nnc1C(C)C was read as hgDAF-12 ag inactive, DAX1 inh-1 inactive, ssDAF12 agonist 1.2, hcDAF12 agonist inactive and DAX1 inh-2 inactive.
For COC(=O)c1sccc1NC(=O)c1ccc2c(c1)OCO2 the results were hgDAF-12 ag inactive, DAX1 inh-1 inactive, ssDAF12 agonist inactive, hcDAF12 agonist inactive and DAX1 inh-2 inactive.
COc1cc(O)c(C(CCN2CCCCC2)c2ccc3c(c2)OCO3)c(OC)c1 (stereo unspecified) was read as hgDAF-12 ag inactive, DAX1 inh-1 4.3, ssDAF12 agonist inactive, hcDAF12 agonist inactive and DAX1 inh-2 inactive.
Screening Cc1sc2nc(C3CCCCC3)nc(SCC(=O)N3CC(=O)Nc4ccccc43)c2c1C returned hgDAF-12 ag inactive, DAX1 inh-1 inactive, ssDAF12 agonist 1.2, hcDAF12 agonist inactive and DAX1 inh-2 inactive.
Screening Cc1c(NC(=O)COc2ccc3ccc(=O)oc3c2)c(=O)n(-c2ccccc2)n1C returned hgDAF-12 ag inactive, DAX1 inh-1 inactive, ssDAF12 agonist inactive, hcDAF12 agonist inactive and DAX1 inh-2 inactive.
For O=C(/C=C(\Nc1cccc(Cl)c1)c1ccccc1)c1ccccc1 the results were hgDAF-12 ag inactive, ssDAF12 agonist inactive, hcDAF12 agonist inactive and DAX1 inh-2 3.7.
O=C(COc1ccc([N+](=O)[O-])cc1Cl)N(C1CCCCC1)C1CCS(=O)(=O)C1 (stereo unspecified) was read as hgDAF-12 ag inactive, DAX1 inh-1 inactive, ssDAF12 agonist inactive, hcDAF12 agonist inactive and DAX1 inh-2 inactive.
`CCn1c(COc2ccc(Cl)cc2)nnc1SC1CCc2ccccc2C1=O` (stereo unspecified) gave hgDAF-12 ag inactive, DAX1 inh-1 inactive, ssDAF12 agonist 1.5, hcDAF12 agonist inactive and DAX1 inh-2 inactive.
For Clc1ccc2nc(-c3ccc(Cl)nc3)[nH]c2c1 the results were hgDAF-12 ag 12.1, DAX1 inh-1 inactive, ssDAF12 agonist inactive, hcDAF12 agonist inactive and DAX1 inh-2 inactive.
`COc1cc(/C=C2\Oc3cc(O)ccc3C2=O)ccc1O` gave hgDAF-12 ag inactive, DAX1 inh-1 7.4, ssDAF12 agonist inactive, hcDAF12 agonist inactive and DAX1 inh-2 4.3.
For COc1cc(/C=N/N=C(\N)c2nonc2N)cc(OC)c1O the results were hgDAF-12 ag 13, DAX1 inh-1 4.2, ssDAF12 agonist inactive, hcDAF12 agonist inactive and DAX1 inh-2 inactive.
Screening O=C(NCCc1ccccc1)c1nc(-c2cccs2)no1 returned hgDAF-12 ag 11, DAX1 inh-1 inactive, ssDAF12 agonist inactive, hcDAF12 agonist inactive and DAX1 inh-2 inactive.
